# The list is not random: actives were taken first. Their share in the collection is about 3.9%.
# CCHF vOTU inh: CCHFV vOTU protease inhibition. inhibition, % at 11.5 µM. actives 0.55% (n = 370,000). Pep-AMC fluorescence. AID 651958; in the data active = inhibition above about 30%; also: 0% = vehicle wells with enzyme and 100% = no enzyme wells
# BoNT-A LC inh2: BoNT A light chain protease inhibition; inhibition, % at 10 µM; AID 588499; multiplex microsphere protease substrate cleavage, flow cytometry; actives 0.17% (n = 360,000); also: plate controls were buffer without enzyme for full effect and enzyme alone for no effect
# Autofluor counter: flagged as autofluorescent in microsphere protease counterscreen. compound autofluorescence counterscreen, microsphere flow cytometry; active compounds read high. fluorescence intensity (test concentration not listed). actives 3.1% (n = 360,000); in the data active = fluorescence intensity above about 16000; inconclusive = no clear call, values can overlap the other calls
# Anthrax LF inh2: anthrax lethal factor protease inhibition | multiplex microsphere protease cleavage assay, LF | inhibition, % at 10 µM | actives 0.12% (n = 360,000) | AID 588501; also: plate controls were buffer without enzyme for full effect and enzyme alone for no effect
# SARS 3CLpro inh: SARS-CoV 3CLpro protease inhibition; P0C6X7; actives 0.14% (n = 290,000); AID 1706; inhibition, % at 6 µM; recombinant SARS-CoV 3CLpro, quenched FRET peptide cleavage; in the data active = inhibition above about 12%
# BoNT-F LC inh: inhibitors of Botulinum neurotoxin F light chain protease; Multiplex microsphere protease cleavage assay, flow cytometry; inhibition, % at 10 µM; actives 0.22% (n = 360,000); in the data active = inhibition above about 35%, passing the limit was not always enough; inconclusive = no clear call, values can overlap the other calls; also: plate controls were buffer without enzyme for full effect and enzyme alone for no effect
# Numbers without * were called inactive; ? = inconclusive; / = no result shown. Rule as the data show it, unless noted: active = inhibition above about 30%; inconclusive = no clear call, values can overlap the other calls; inactive = below that.
SMILES,CCHF vOTU inh,BoNT-A LC inh2,Autofluor counter,Anthrax LF inh2,SARS 3CLpro inh,BoNT-F LC inh
Cc1ccc(S(=O)(=O)NCC(=O)N2CCCCC2)cc1,11,0,4090,2,1,1
CCSc1ccccc1C(=O)NCc1ccc2c(c1)OCO2,-15,-4,17574*,-2,-1,-9
O=c1nc2sc3ccccc3n2c(=O)n1-c1ccc(Cl)cc1,-8,0,3826,1,-1,0
O=C(NCCc1ccccc1)OCc1cn(-c2c(F)cccc2F)nn1,-6,/,/,/,/,/
CCN(CC)Cc1cc(C(C)=O)ccc1OCC(C)C,10,0,16228*,-3,3,0
c1ccc(OCc2nc(-c3cccs3)no2)cc1,5,0,19681*,1,3,-2
COC(=O)c1c(C(=O)OC)c(-c2ccccc2)n2c1CCC2,/,-1,8324,0,3,-11
O=C(NCc1ccc2c(c1)OCO2)C1CCN(c2ccc(S(=O)(=O)N3CCCC3)cc2)CC1,8,-1,19826*,-2,-4,-4
CCNC(=O)CC1C(=O)N(c2ccc(F)cc2)C(=O)N1CCc1ccc(OC)cc1 (stereo unspecified),-7,-1,20994*,-1,-1,-1
COc1cccc(-c2nc(CS(=O)CC(=O)NCCCOC(C)C)c(C)o2)c1 (stereo unspecified),-6,2,21012*,-1,2,5
COc1cc(CC(=O)NCc2ccco2)cc(OC)c1OC,-10,0,4481,0,2,11
CCc1c(C)sc(NC(=O)OC)c1C(N)=O,-5,-1,17066*,2,-4,-1
O=C(Nc1ccccc1OC(F)F)c1ccccc1,-12,0,8328,1,1,0
COc1ccc(S[C@]2(C(=O)NC3CC3)CC(=O)N[C@@H]2c2ccc(OC)cc2)cc1,4,/,/,/,/,/
O=[N+]([O-])c1ccc(N2CCCCC2)c(Cl)c1N1CCCCC1,-3,1,19380*,2,1,-1
Cn1ccc2c(-c3cccc(C=O)c3F)cc3c(c21)C1CCC3C1 (stereo unspecified),8,19,3712,-24,/,-67
C=CCNc1ccc2c(c1)OC[C@H](CC(C)C)NS2(=O)=O,2,/,/,/,/,/
COc1cc(C(=O)NC2=NCCS2)ccc1OCc1c(C)noc1C,7,?,20499*,0,-6,-6
COc1ccc(Cn2c(=O)oc3ccc(C)cc32)cc1OC,3,0,22068*,-1,-5,2
CC[C@@H]1C=C(C(=O)O)[C@H](c2ccc(C)cc2)N1S(=O)(=O)c1ccc(C)cc1,-1,0,2909,2,/,-4
Cc1ccc(NC(=O)N2CCC(c3nc4ccc(Cl)cc4[nH]3)CC2)cc1F,1,/,/,/,/,/
COc1ccc(C(=O)Nc2ccc(S(=O)(=O)N3CCc4ccccc43)cc2)cc1,-5,-1,16637*,-3,2,-6
Cc1nnc(C)n1/N=C/c1ccc(C(=O)O)cc1,-10,0,22576*,3,2,1
CCSc1nc(C(F)(F)F)cc(=O)n1-c1ccccc1,9,?,20108*,1,2,0
NS(=O)(=O)c1ccc(NC(=O)CSc2nc3ccccc3c(=O)n2-c2ccc(Br)cc2)cc1,-2,/,/,/,/,/
C=CCN1C(=O)C2(OCCCO2)c2ccccc21,6,-1,3449,10,0,-2
Cc1c(C(N)=O)sc2ncn(CC(=O)N3CCC(C)CC3)c(=O)c12,6,1,22473*,-6,2,1
COc1ccc(CCn2c(=S)[nH]c3cc(C(=O)NCc4ccco4)ccc3c2=O)cc1OC,/,-4,20732*,1,4,-2
COc1ccccc1-c1nn2c(-c3ccco3)nnc2s1,-5,3,21284*,2,-5,4
CCOC(=O)C1=C(C)NC2=C(C1c1ccc([N+](=O)[O-])cc1)S(=O)(=O)c1ccccc12 (stereo unspecified),-7,?,17917*,-2,-2,6
